Source: PubChem (National Center for Advancing Translational Sciences (NCATS))
An excerpt weighted towards active compounds, which were near 12% of everything screened.
HP1b binding inh: HP1-beta chromodomain-methylated histone interaction inhibition; P83916; 0.56% of 390,000 active; AlphaScreen HP1-beta / biotin-H3K9me3 peptide binding; Potency, µM (titrated, usually from 114 µM), without a hit: at the top dose activity change, negative = inhibition, usual class: inhibitors; AID 540317; note: nearly all actives have a fitted effect of over 70% in size
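Compound inhibition of the preformed complex between 50 nM HP1-beta and 50 nM biotinylated H3K9me3 peptide was read by AlphaScreen. Buffer was PBS pH 7.4 with 0.01% Tween-20. Incubations ran 30 min at room temperature, with 10 ug/mL donor/acceptor beads.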
L3MBTL1 block: inhibitors of human L3MBTL1. AlphaScreen L3MBTL1–H3K9me1 peptide binding. 0.66% of 230,000 active. Q9Y468. Potency, µM (top dose mostly 57.1 µM), for inactives: at the highest dose activity, negative = inhibition, hits mostly inhibitors; note: % is set by controls: 0 for no effect and ±100 for the full control effect; nearly all actives have a fitted effect of over 60% in size
Target sequence (Q9Y468 whole entry, looked up): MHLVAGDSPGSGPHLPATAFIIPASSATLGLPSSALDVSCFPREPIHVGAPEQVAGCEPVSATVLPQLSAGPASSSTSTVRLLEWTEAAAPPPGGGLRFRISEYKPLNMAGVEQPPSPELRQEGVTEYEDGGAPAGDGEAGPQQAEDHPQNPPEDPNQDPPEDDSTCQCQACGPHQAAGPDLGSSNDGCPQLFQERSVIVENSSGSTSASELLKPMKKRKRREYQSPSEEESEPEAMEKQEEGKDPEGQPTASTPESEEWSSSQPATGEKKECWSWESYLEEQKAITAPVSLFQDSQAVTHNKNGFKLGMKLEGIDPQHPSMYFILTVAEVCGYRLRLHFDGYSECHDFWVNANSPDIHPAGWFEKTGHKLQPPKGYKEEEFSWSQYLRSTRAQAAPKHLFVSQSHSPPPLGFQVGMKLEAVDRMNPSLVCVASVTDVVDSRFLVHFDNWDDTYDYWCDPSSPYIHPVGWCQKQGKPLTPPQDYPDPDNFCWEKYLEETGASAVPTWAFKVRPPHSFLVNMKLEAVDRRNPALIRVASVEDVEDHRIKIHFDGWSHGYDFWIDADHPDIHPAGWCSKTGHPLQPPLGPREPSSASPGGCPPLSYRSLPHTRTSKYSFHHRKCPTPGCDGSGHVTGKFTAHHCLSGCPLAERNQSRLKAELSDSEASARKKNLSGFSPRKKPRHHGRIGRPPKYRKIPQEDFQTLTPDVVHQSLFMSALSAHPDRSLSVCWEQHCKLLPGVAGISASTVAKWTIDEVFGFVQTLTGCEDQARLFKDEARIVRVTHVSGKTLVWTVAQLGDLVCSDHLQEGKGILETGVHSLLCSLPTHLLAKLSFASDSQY
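Read-out is AlphaScreen signal from streptavidin donor and nickel chelate acceptor beads (10 ug/mL final each) bridging L3MBTL1 (50 nM) and biotinylated K9-monomethylated H3(1-15) peptide (75 nM), after 30 min compound exposure at room temperature.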
Sfp inh: inhibitors of Bacillus subtilis Sfp phosphopantetheinyl transferase; Q9F4F7; Biochemical Sfp PPTase activity, qHTS; Potency, µM, for inactives: largest response in the series, negative = inhibition, actives largely listed as inhibitors; 3.5% of 310,000 active;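 note: the enzyme is Sfp with the accession as filed and its product quenches rhodamine fluorescence; 0% = enzyme reaction without inhibitor and -100% = no enzyme wells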
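Fluorescence-quenching assay: 15 nM Sfp-PPTase preincubated 15 min at room temperature with compound, then 5 uM rhodamine-CoA and 12.5 uM BHQ-2-labelled YbbR peptide added. Fluorescence (ex 525/em 598 nm) read at start and after 30 min; difference gives rate.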
JMJD2A Tudor: inhibitors of human JMJD2A Tudor domain | AlphaScreen JMJD2A-Tudor / H3K4me3 peptide binding | Potency, µM (highest dose often 114 µM), inactives show at the top dose activity change, negative = inhibition, usual class: inhibitors | 4.4% of 390,000 active; note: % is set by controls: 0 for no effect and ±100 for the full control effect; nearly all actives have a fitted effect of over 50% in size
BAZ2B block: blocks human BAZ2B. AID 504333. AlphaScreen BAZ2B-H3K14Ac peptide displacement. Potency, µM (series often up to 114 µM), for the others: at the top dose activity change, negative = inhibition, hits mostly inhibitors. 4.4% of 360,000 active; note: % is set by controls: 0 for no effect and ±100 for the full control effect; nearly all actives have a fitted effect of over 60% in size
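Complex of BAZ2B and biotin-H3K14Ac (50 nM apiece) forms over 30 min at RT, then faces library compounds up to 110 uM for another 30 min; AlphaScreen beads added, 20 min dark incubation, luminescence read.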
G9a block: blocks human histone lysine methyltransferase G9a; Q96KQ7; 8.8% of 350,000 active; G9a H3K9 monomethylation, AlphaScreen, 2 h; Potency, µM (titrated, usually from 102 µM), inactives show at the top dose activity, negative = inhibition, hits mostly inhibitors; note: % is set by controls: 0 for no effect and ±100 for the full control effect; nearly all actives have a fitted effect of over 75% in size
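Signal arises when biotinylated H3K9 peptide, once monomethylated, bridges streptavidin donor and antibody-captured acceptor beads. Enzyme at 20 nM was preincubated 15 min with test compounds; peptide 500 nM and SAM 20 uM then reacted for 2 h.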
Numbers without * were called inactive; ? = inconclusive; . = no result given; ! = a repeat was not active; [ ] = dose if it differs, or a comment. Calls come from the whole dose curve; as a rule, active = well fitted curve in the direction sought with a large enough effect; inconclusive = small, poorly fitted or top-dose-only effect, or another doubt; inactive = no such curve, though single readings can be large; an effect the other way counts as inactive or inconclusive. Potency is the fitted concentration of half-maximal effect.

SMILES	HP1b binding inh	L3MBTL1 block	Sfp inh	JMJD2A Tudor	BAZ2B block	G9a block
O=Cc1ccc(-c2ccccc2OC(F)(F)F)o1	21%	.	4%	3%	-2%	18%
Cc1ccc(N2C(=O)C3C(C2=O)C(C(=O)c2ccc(Cl)cc2)N2CCCC32)cc1 (stereo unspecified)	63%	.	?	-10%[11.4 µM]	?	?
CCOc1cc(C2CC(=O)Nc3cc(C)c(C)cc32)ccc1O (stereo unspecified)	3%	-2%	-5%	-12%	3%	3%
Cc1ccc(-n2ccnc2SCC(=O)N(CC(C)C)C2CCS(=O)(=O)C2)c(C)c1 (stereo unspecified)	-18%	-4%	0%	20µM*	-30%	.
CC1(C)C=Cc2c(ccc3c2OC[C@H](c2ccc(O)cc2O)C3)O1	-20%	-14%	.	50µM*	50µM*	4%[2.33 µM]
C=CCn1c(SCc2nc3sc(C(=O)O)c(C)c3c(=O)[nH]2)nnc1-c1ccc(F)cc1	23%	-5%	26%	-16%	-18%	27%[12.7 µM]
Cn1c(=O)c(C(=O)CN2CCCCCC2)c(N)n(Cc2ccccc2)c1=O	16%	.	-3%	-12%	3%	?
CC(=O)Nc1ccc(S(=O)(=O)NCc2ccc(C)n2C)cc1	13%	.	-4%	-6%	?	40µM*
CCOc1ccc(-n2c(C)cc(/C=C3/C(=N)N4C(=NC3=O)SN=C4S(C)(=O)=O)c2C)cc1	10%	.	-25%	?	56µM*	28µM*
COc1cc(/C=C(\CC(=O)O)c2nc3ccccc3s2)cc(OC)c1O	12%	-9%	35µM*	16µM*	-26%	14µM*
Cc1cc(C)cc(NC(=O)Cn2c(C)cc(C)c(C#N)c2=O)c1	29%	.	.	11%	3%	4%[12.7 µM]
O=C(CSc1ccccc1C(=O)NCc1ccccc1)NC1CCCCCCC1	10%	3%	-17%	89µM*	-5%	10µM*
O=[N+]([O-])c1cccc2ccc(/C=C/c3cccc(Br)c3)nc12	-13%	?	4%	?	?	?
COc1cc(F)c(S(=O)(=O)N2CCN(S(=O)(=O)c3cccc(N)c3)CC2)c(F)c1	.	.	.	-1%	.	.
COc1ccc([C@]23Cc4cc(C#N)ccc4[C@H](O2)c2c(cc(C)n(Cc4ccccc4)c2=O)O3)cc1	.	.	4%	.	-1%[22.9 µM]	.
Cc1ccc(NC(=O)[C@H](CC(C)C)NC(=O)[C@@H]2Cc3ccccc3CN2)cc1	15%	.	17%	-24%	?	32µM*
CCOC(=O)c1c(NC(=O)CSc2nc3ccc(OC)cc3[nH]2)sc2c1CC(C)(C)NC2(C)C	-13%	-4%	.	?	-4%	50µM*
CCOC(=O)N/N=C/c1ccc(C)o1	5%	1%	26%	-24%	-4%	11%
O=C(/C=C/c1ccc(-c2ccccc2[N+](=O)[O-])o1)c1ccc(Br)cc1	-36%	-27%	-1%	?	28µM*	25µM*
CC1CC(C(F)F)n2nc(C(=O)O)cc2N1 (stereo unspecified)	-3%	.	-15%	20µM*	-11%	1%
CN(C)c1ccc(/C=C2\C(=O)Nc3ccccc32)cc1	.	.	56µM*!	.	.	14µM*
COc1ccc(CNc2ccnc(-c3ccccc3OC)n2)c(OC)c1	.	.	14%	.	.	-2%[0.501 µM]
CCc1nc2ccc(C(=O)NCCc3ccco3)cc2nc1CC	53%	.	-8%	-21%	-25%[57.1 µM]	-28%
O=C(O)c1cccc(S(=O)(=O)N2CCN(S(=O)(=O)c3ccc4ccccc4c3)CC2)c1	24%	0%	.	-12%	2%	?
COc1ccc(/C=N/NC(=O)c2[nH]c3ccc(Br)cc3c2-c2ccccc2)c(C(=O)O)c1OC	16%[57 µM]	-13%	-4%	?	50µM*	?
SMILES	HP1b binding inh	L3MBTL1 block	Sfp inh	JMJD2A Tudor	BAZ2B block	G9a block
C(=N\N1CCN(C2c3ccccc3-c3ccccc32)CC1)/c1ccncc1	?	-12%	2%	45µM*	35µM*	?
CC1(C)Oc2ccc3ccc(=O)oc3c2/C(=C/Nc2cccc(O)c2)C1=O	?	.	-6%	40µM*	?	45µM*
CCc1ccc(NC(=O)C(CC)Sc2nc3cc4c(cc3c(=O)n2Cc2ccco2)OCO4)cc1 (stereo unspecified)	5%	.	45µM*	-25%	4%	-12%
Clc1ccc(SCCn2cncn2)cc1	?	.	-4%	45µM*	?	?
Cc1ccc(CNC(=O)c2sc3ccc(S(=O)(=O)N4CCCCC4)cc3c2N)cc1	.	-6%	-2%	.	0%	45µM*
CC(=O)Nc1ccc(S(=O)(=O)N(C)Cc2cnn(C)c2)cc1	35%	.	0%	-6%	0%	78%
COc1ccc(OC)c(NC(=O)CSc2nnc(C3CCCCC3)n2-c2ccccc2)c1	?	-2%	3%	-12%[11.4 µM]	-35%	-16%[59 µM]
COc1ccc(Nc2ncnc3c2cnn3-c2cc(Cl)ccc2C)cc1OC	2%	.	.	?	-14%	-15%[59 µM]
CN1C(=O)/C(=C/c2cc(C(C)(C)C)c(O)c(C(C)(C)C)c2)NC1=S	42%	.	14%	0%	0%	13µM*
CC1(C)c2cc(O)ccc2OC1N1CCOCC1 (stereo unspecified)	42%	.	7%	-11%	-13%	8.9µM*
CC(=O)c1ccc(NC(=O)C(C)n2nc(-c3ccccc3)ccc2=O)cc1 (stereo unspecified)	44%	.	.	-1%	-6%	8%[59 µM]
O=C(Cc1ccccc1)c1nc2ccccc2s1	?	-16%	?	?	71µM*	?
CCOc1cc(CNCc2ccccn2)ccc1OCC(=O)NC1CCCCC1	1%	.	16%	56µM*	79µM*	3%[12.7 µM]
CC(C)c1ccc(N(C(=O)CNC(=O)c2ccco2)C(C(=O)NC2CCCC2)c2ccncc2)cc1 (stereo unspecified)	-3%	.	12%	-6%	-5%	0%
CCCCN(C(=O)c1ccc([N+](=O)[O-])s1)c1c(N)n(CC(C)C)c(=O)[nH]c1=O	12%	1%	.	-5%	5%	-51%
CCOc1ccc(OCc2ccc(C(=O)N3CCOCC3)cc2)cc1	21%	-5%	11%	-2%	-16%	-38%[59 µM]
Cn1c(SCc2n[nH]c(=S)n2-c2ccccc2)nnc1-c1ccccc1	31%	4%	-11%	18µM*	-1%	8.9µM*
COc1ccc(C(=O)NC(C)c2cccnc2)cc1S(=O)(=O)N(C)Cc1ccccc1 (stereo unspecified)	25%	-4%	.	-24%	.	.
COc1ccc(OCc2cc(C(=O)NC(C)Cn3cncn3)no2)c(Cl)c1 (stereo unspecified)	27%	.	1%	6%	-6%	.
